{
  "source": "paper PMC12040169",
  "about": "(PLOS Biology, 2025)",
  "data": [
    {"tested_on": "T1, CTL2-GFP (C. trachomatis L2/434/Bu, GFP-expressing)", "T1 construct": "L2/434/Bu, GFP-expressing", "design": "species or system HeLa; Intracellular C. trachomatis growth in HeLa cells, bulk GFP fluorescence relative to DMSO", "settings": "bulk GFP, single well; 28.5 h, 10 µM; inhibitor", "experimental": "MICs were calculated as described above.", "units": {"% of control remaining": "%"}, "values": [
      {"compound": "S=P(Oc1ccccc1)(Oc1ccccc1)Oc1ccccc1", "note": "[CBK260987]", "% of control remaining": 100},
      {"compound": "CCOC(=O)CC(C)(O)P(=O)(OC)OC", "note": "(stereo not drawn) [CBK261287]", "% of control remaining": 100},
      {"compound": "O=C(c1cccc(S(=O)(=O)F)c1)N1CCCCC1", "note": "[CBK074224]", "% of control remaining": 100.074}
    ]}
  ]
}
